Data published in PubChem BioAssay.
Values without a mark were called inactive. The source made the active and inactive calls.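 How the source made its calls, unless noted: active means mean inhibition above 46.5%, the solvent-only control mean plus 3 SD; inactive means the rest.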

system: transactivating tegument protein VP16 (Human herpesvirus 1); test: VP16 transactivation reporter inhibitors, counter-screen for SRC2 inhibitor project, cell-based, luminescence, single concentration (AID 652007; in the data active means inhibition above about 36%); details: cell-based VP16 transactivation luciferase reporter, at 8.9 µM, active compounds read high

SMILES	inhibition [%]
O=C(CCl)N(Cc1ccccc1)c1ccccc1	26
CCOC(=O)C1CCCN(C(=O)CCNS(=O)(=O)c2ccc(Br)cc2)C1 (stereo not given)	10.6
CC(=O)C1=CCC(c2ccccc2Cl)N(S(=O)(=O)c2ccc(C)cc2)C1 (stereo not given)	13.9
O=C1CSc2ccc(C(=O)Nc3cccc(S(=O)(=O)Nc4ccc(Br)cc4)c3)cc2N1	11.2
Cc1cc(C)cc(C(=O)NC(=S)Nc2ccc(-c3cc4ccccc4oc3=O)cc2)c1	-8.51
O=C(CN1CCN(S(=O)(=O)c2ccc(F)c(F)c2)CC1)Nc1ccccc1C(=O)NC1CC1	-15.4
O=C(NCCCN1CCOCC1)c1ccc(CNS(=O)(=O)c2ccc(Br)cc2)cc1	-18.4
Cc1ccc(N(C)C(=O)c2cc(S(=O)(=O)N3CCCCC3)c[nH]2)cc1	1.11
Cn1nnnc1Sc1ncnc2scc(-c3ccc(Br)cc3)c12	25
CC(C)CCn1cnc2c(sc3nc4c(cc32)CSC(C)(C)C4)c1=O	-42.3

biological target: Nuclear receptor coactivator 2 (Homo sapiens) (UniProt Q15596); test: SRC2 coactivator transcriptional activity inhibitors, confirmation, cell-based, luminescence, HEK293, triplicate (AID 652008); details: HEK293 GAL4-SRC2 luciferase reporter, at 8.9 µM, active compounds read high;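 further: 0% = DMSO-treated cells and 100% = Gossypol at 36 µM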
Sequence (Q15596 whole entry, looked up, the tested form may be a part): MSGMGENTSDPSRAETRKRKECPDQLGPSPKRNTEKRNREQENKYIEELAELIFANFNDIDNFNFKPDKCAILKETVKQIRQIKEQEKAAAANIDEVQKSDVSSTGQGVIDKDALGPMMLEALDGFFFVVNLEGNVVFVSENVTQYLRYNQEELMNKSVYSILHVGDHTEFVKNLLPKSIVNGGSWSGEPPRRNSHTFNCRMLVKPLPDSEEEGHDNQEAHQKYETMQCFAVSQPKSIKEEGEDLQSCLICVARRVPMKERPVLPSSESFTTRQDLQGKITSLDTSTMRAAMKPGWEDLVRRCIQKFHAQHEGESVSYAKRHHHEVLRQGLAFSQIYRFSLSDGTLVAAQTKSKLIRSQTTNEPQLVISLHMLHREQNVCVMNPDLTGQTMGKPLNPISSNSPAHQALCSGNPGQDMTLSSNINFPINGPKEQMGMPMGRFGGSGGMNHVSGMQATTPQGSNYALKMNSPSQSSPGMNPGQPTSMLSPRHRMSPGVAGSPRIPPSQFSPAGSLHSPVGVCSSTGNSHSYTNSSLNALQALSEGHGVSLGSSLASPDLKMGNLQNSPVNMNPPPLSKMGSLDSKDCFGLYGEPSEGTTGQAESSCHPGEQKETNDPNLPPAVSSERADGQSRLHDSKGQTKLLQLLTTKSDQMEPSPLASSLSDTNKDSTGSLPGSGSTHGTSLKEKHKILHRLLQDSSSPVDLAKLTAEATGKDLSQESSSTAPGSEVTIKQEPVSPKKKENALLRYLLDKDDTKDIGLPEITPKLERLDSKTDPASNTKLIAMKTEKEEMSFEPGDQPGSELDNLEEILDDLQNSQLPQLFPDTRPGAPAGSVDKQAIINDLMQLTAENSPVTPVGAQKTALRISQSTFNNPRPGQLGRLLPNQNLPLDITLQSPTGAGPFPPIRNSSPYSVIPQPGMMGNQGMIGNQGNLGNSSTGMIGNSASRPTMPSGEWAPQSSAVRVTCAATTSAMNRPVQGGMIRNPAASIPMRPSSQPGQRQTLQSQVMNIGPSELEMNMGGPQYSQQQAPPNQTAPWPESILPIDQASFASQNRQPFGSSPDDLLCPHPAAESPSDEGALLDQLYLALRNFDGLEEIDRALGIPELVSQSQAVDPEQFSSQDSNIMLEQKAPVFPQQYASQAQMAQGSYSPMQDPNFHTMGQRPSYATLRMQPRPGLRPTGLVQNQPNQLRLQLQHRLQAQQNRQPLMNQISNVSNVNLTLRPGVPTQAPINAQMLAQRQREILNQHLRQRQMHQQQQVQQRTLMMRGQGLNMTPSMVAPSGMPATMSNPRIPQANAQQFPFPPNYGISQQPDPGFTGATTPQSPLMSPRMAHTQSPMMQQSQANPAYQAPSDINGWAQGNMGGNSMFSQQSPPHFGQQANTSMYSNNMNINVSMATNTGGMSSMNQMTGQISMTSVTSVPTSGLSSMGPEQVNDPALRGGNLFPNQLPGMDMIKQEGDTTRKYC

SMILES	inhibition
COc1ccc(/C=C2\SC(=S)N(CCCC(=O)Nc3ccc(O)cc3)C2=O)cc1	35.3%
CCCN1C(=O)C2C(C(=O)Nc3cccc(OC)c3)C3C=CC2(O3)C1C(=O)NC1CCCCC1 (stereo not given)	-16.6%
Cc1ccc(NC(=O)c2nc(S(=O)(=O)Cc3ccccc3)ncc2Cl)cc1	74.4% (active)
CN=C1CC(SC)=C1c1ccc(C)cc1	1.69%
Cc1cc(-c2ccccc2)n(-c2cc(N/N=C/c3ccccc3O)ncn2)n1	51.5% (active)
CCC1CSC(Nc2ccc(C(=O)/C=C/c3ccc(OC)c(OC)c3)cc2)=N1 (stereo not given)	39.9%
CCOC(=O)Cc1ccc(NC(=O)c2ccc(C(C)(C)C)cc2)cc1	63.9% (active)
COc1ccc(NC(=O)c2cccc(N3C(=O)c4cccc([N+](=O)[O-])c4C3=O)c2)cc1	-27.1%
CN1CCN(c2nc3ccccc3nc2C(C#N)S(=O)(=O)c2ccccc2)CC1 (stereo not given)	20.1%
Cc1ccc(CS(=O)(=O)c2ncc(Cl)c(C(=O)Nc3nnc(C(C)C)s3)n2)cc1	51.9% (active)
CN1Cc2sc(NC(=S)NC(=O)c3ccccc3)c(C#N)c2CC1(C)C	58.2% (active)
CCOC(=O)CN(C)C(=O)CCc1nnc(-c2ccc(-c3ccccc3)cc2)o1	19.8%
CCOc1ccc(NC(=O)c2ccccn2)cc1	25.7%
CCc1ccc(/C=C2\SC(=S)N(CCCC(=O)NC3=NCCS3)C2=O)cc1	90.5% (active)
Cc1ccc2sc(N(CCCN(C)C)C(=O)CCS(=O)(=O)c3ccccc3)nc2c1C	27.7%
Cc1ccc2c(c1)nnn2C1CCN(CC(=O)N(c2ccccc2)c2ccccc2)CC1	33.7%
O=C(N/N=C/c1ccc([N+](=O)[O-])s1)c1ccccc1	24.6%
COc1ccc(S(=O)(=O)Nc2cc(Sc3ncn[nH]3)c(O)c3ccccc23)cc1	10.1%
CC(C)CCSc1nc(N)c(C#N)cc1C#N	17.8%
C=C1C(=O)[C@]23C[C@H]1CC[C@H]2[C@]1(C)CCC[C@@](C)(C(=O)OC)[C@H]1C[C@@H]3O	90.4% (active)

SMILES	inhibition
COc1ccc2nc(Sc3c([N+](=O)[O-])nc(C)n3Cc3ccccc3)[nH]c2c1	37.8%
CCOC(=O)C1=C(COC(=O)CCOc2cc(C)ccc2C)NC(=O)NC1C (stereo not given)	-29.2%
CCOc1ccc(-c2cc(CCCC(=O)NCc3ccc(C)cc3)no2)cc1	60.2% (active)
COc1cccc(N2C(=O)CC(NNC(=O)c3cccs3)C2=O)c1 (stereo not given)	-23.7%
Cc1cc(Cl)ccc1OCCCC(=O)NO	32.7%
Cc1nc(SCc2cccc(C(=O)O)c2)nc2c1CCCC2	56.6% (active)
CCN(CC)S(=O)(=O)c1ccc(/C=C/C(=O)OCC(=O)NCc2ccc3c(c2)OCO3)cc1	-11.1%
O=C(CCc1ccncc1)N1CCCC(Nc2ccc(F)c(F)c2)C1 (stereo not given)	-7.87%
O=C(CSCCO)Nc1ccc(C23CC4CC(CC(C4)C2)C3)cc1	41.9%
CN1c2ccccc2C(C)(C)C12C=Cc1cc(O)ccc1O2 (stereo not given)	23.8%
O=C(CCl)N(Cc1ccccc1)c1ccccc1	48.6% (active)
CCOC(=O)C1CCCN(C(=O)CCNS(=O)(=O)c2ccc(Br)cc2)C1 (stereo not given)	-4.97%
CC(=O)C1=CCC(c2ccccc2Cl)N(S(=O)(=O)c2ccc(C)cc2)C1 (stereo not given)	15.3%
O=C1CSc2ccc(C(=O)Nc3cccc(S(=O)(=O)Nc4ccc(Br)cc4)c3)cc2N1	25.2%
Cc1cc(C)cc(C(=O)NC(=S)Nc2ccc(-c3cc4ccccc4oc3=O)cc2)c1	46.7% (active)
O=C(CN1CCN(S(=O)(=O)c2ccc(F)c(F)c2)CC1)Nc1ccccc1C(=O)NC1CC1	-35.8%
O=C(NCCCN1CCOCC1)c1ccc(CNS(=O)(=O)c2ccc(Br)cc2)cc1	19.1%
Cc1ccc(N(C)C(=O)c2cc(S(=O)(=O)N3CCCCC3)c[nH]2)cc1	15.4%
Cn1nnnc1Sc1ncnc2scc(-c3ccc(Br)cc3)c12	37.2%
CC(C)CCn1cnc2c(sc3nc4c(cc32)CSC(C)(C)C4)c1=O	-11.9%
